SNCA viab count: counter-screen for SNCA expression inhibitors: cell viability | HEK-293-SNCA-luc viability, GF-AFC fluorescence, 24 h | Potency, µM (highest dose often 57.1 µM), inactives show at the top dose activity change, negative = cytotoxicity, usual class: cytotoxic | 0.12% of 150,000 active | AID 1671193;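 also: 0% = DMSO-treated cells and -100% = medium-only wells without cells; nearly all actives have a fitted effect of over 30% in size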
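HEK-293-SNCA-luc cells (1500/well) plated 24 h, then exposed 24 h to a dilution series; GF-AFC added 30 min at 37C, fluorescence 405/540 nm; normalised to medium-only and DMSO wells, Hill fit.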
SNCA expr inhib: reduces expression of the alpha-synuclein gene | Potency, µM (series often up to 57.2 µM), for inactives: top-dose activity change, negative = inhibition, hits mostly inhibitors | 0.17% of 140,000 active | HEK-293 SNCA-luciferase knock-in, luminescence, 24 h;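 also: plate controls were DMSO cells for no effect and cell-free wells for full effect; nearly all actives have a fitted effect of over 45% in size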
FLuc inh: Photinus pyralis luciferase inhibition; purified P. pyralis luciferase, luminescence, biochemical; Potency, µM (highest dose often 115 µM), usual class: inhibitors; P08659; 2.5% of 76,000 active; also: nearly all actives have a fitted effect of over 65% in size
Target sequence (P08659 whole entry, looked up): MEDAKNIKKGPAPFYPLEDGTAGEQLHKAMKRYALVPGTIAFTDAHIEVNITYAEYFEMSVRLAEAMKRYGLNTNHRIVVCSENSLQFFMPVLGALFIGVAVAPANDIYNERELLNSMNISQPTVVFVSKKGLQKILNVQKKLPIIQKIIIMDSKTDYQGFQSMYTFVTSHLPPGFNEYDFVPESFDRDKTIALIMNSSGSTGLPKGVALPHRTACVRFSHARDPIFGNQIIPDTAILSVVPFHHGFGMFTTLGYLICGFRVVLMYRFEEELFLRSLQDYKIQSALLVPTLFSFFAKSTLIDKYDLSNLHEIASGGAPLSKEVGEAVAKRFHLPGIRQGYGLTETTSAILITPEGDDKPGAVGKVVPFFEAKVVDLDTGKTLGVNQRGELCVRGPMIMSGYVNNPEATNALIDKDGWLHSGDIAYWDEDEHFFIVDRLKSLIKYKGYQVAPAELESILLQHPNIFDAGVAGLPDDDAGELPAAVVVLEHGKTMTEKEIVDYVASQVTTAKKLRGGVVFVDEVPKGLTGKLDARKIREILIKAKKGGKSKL
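Purified P. pyralis luciferase (10nM final) in 50mM Tris acetate pH 7.5, 10mM Mg acetate, 0.01% Tween-20, 0.05% BSA with 10uM D-luciferin and 10uM ATP. Compounds titrated qHTS. Luminescence imaged on CCD.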
NIH3T3 tox: cytotoxic compounds in NIH 3T3 cells. NIH 3T3 viability, CellTiter-Glo ATP luminescence, 48-72 h. Potency, µM (series often up to 96.7 µM), inactives show at the highest dose activity change, negative = cytotoxicity, usual class: inhibitors. 4.3% of 94,000 active. AID 1345082; also: nearly all actives have a fitted effect of over 55% in size
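Viability of NIH 3T3 cells after 48 or 72 hr compound treatment at 37 °C was assessed by CellTiter-Glo, with luminescence imaged following a 10 min room-temperature step.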
HEK293 tox: HEK 293 cell cytotoxicity; Potency, µM (titrated, usually from 115 µM), inactives show at the top dose activity change, negative = cytotoxicity, hits mostly inhibitors; 6.6% of 94,000 active; HEK 293 viability, ATP luminescence (CellTiter-Glo), 48-72 h; also: nearly all actives have a fitted effect of over 60% in size
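ATP-coupled CellTiter-Glo luminescence served as viability read-out, recorded 10 min after reagent addition at room temperature. HEK 293 cells, 250 cells/well, had been incubated with pintool-transferred compound for 48 or 72 hr at 37 degree Celsius.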
hNpr1 antagonist: human Npr1 receptor antagonism; 1.6% of 76,000 active; HEK293 hNpr1 GloSensor cGMP, ANP-stimulated luminescence; Potency, µM (top dose mostly 46.3 µM), inactives show top-dose activity change, negative = inhibition, usual class: inhibitors; calls by dose curve; also: nearly all actives have a fitted effect of over 60% in size
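Compound pre-incubated 30 min at room temperature on GloSensor-loaded HEK293 cells stably carrying hNpr1 and the pGS-40F cGMP biosensor. Stimulation uses hNppA at 0.1 nM final; luminescence is taken at baseline and 20 min post-agonist.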
An asterisk follows results filed as active; i = inactive; ? = inconclusive; nt = no result given; [ ] = remark or other dose. Compounds with a hit are over-represented: about 7.4% of the library has one in this group of screens. Unless noted, calls follow the shape of the dose curve; as a rule, active = well fitted curve in the direction sought with a large enough effect; inconclusive = small, poorly fitted or top-dose-only effect, or another doubt; inactive = no such curve, though single readings can be large; an effect the other way counts as inactive or inconclusive. Unless noted, % is scaled to controls: 0 for no effect and ±100 for the full control effect; potency is read from the fitted curve at half-maximal effect.

SMILES	SNCA viab count	SNCA expr inhib	FLuc inh	NIH3T3 tox	HEK293 tox	hNpr1 antagonist
Cc1ccc(C2Cn3nnc(C(=O)N4CCC(C(=O)NCc5cccs5)CC4)c3CO2)cc1 (stereo unspecified)	-5%	60%	35µM*	3%	5%	3%
Cc1ccc(NC(=O)N2C[C@@H](F)C[C@H]2C(=O)N2CCc3ccccc3C2)cc1Cl	-18%	?	i	?	28µM*	-13%
CN(C)c1ccc(C(=O)NC2CCN(c3cc(-c4ccccc4)[nH]n3)C2)cc1 (stereo unspecified)	3%	-19%	i	?	?	-10%
O=C(NCc1ccccc1)c1ccccc1OC1CN(Cc2ccc(F)c(F)c2)C1	-18%	?	i	40µM*	?	-13%
CN1CCCC12Cc1ccccc1CN(S(=O)(=O)c1ccccc1)C2 (stereo unspecified)	-10%	3%	nt	?	?	nt
COc1cccc(C(=O)N2CCC(n3cc(-c4nc(-c5ccccc5)no4)nn3)CC2)c1	4%	38%	?	?	45µM*	?
Cc1cc(NC(=O)C2CCN(C(=O)c3ncn4c3COC(c3ccc(F)cc3)C4)CC2)ccc1Cl (stereo unspecified)	-17%	-6%	40µM*	?	-21%	-3%
Cc1ccc(C2Cn3nnc(C(=O)N4CCC(C(=O)NCc5cc(F)cc(F)c5)CC4)c3CO2)cc1 (stereo unspecified)	-12%	103%	16µM*	i	-6%	-1%
COc1cccc(Nc2ncc3c(n2)C(C)(C(=O)Nc2ccc(OC)nc2)CC3)c1 (stereo unspecified)	-27%[87.6 µM]	-12%[87.6 µM]	i	?	89µM*	4%[70.6 µM]
CC(C)(C)C(=O)Nc1cnc(-c2cccnc2)nc1	4%	14%	28µM*	-23%	-9%	-10%
CC(=O)NCc1nnc2n1C(C(=O)NCCc1ccccc1F)CC2 (stereo unspecified)	5%	14%	nt	5%	i	nt
COc1ccccc1-c1cccc(C(=O)N2CCN([S+](=O)([O-])c3ccc(C)cc3)CC2)c1	7%[12.5 µM]	13%	nt	?	?	nt
O=C(c1ccccc1)N1CCc2nc(-c3ccccc3)nc(-c3ccc(Cl)cc3)c2C1	-5%	-9%	i	?	?	0%
Cc1ccc(-c2c(C(=O)NCCc3ccccc3F)nc3sccn23)cc1	-17%	-7%	nt	?	?	nt
CC(C)C[C@@H]1N[C@H](C(=O)N2CCOCC2)Cc2c[nH]c3cccc1c23	0%[87.6 µM]	?	i	0%[174 µM]	-5%[172 µM]	4%[70.6 µM]
O=C(NCCc1ccc(Cl)cc1)c1ccc2nnc(-c3cc[nH]c3)n2c1	-6%	-1%	nt	?	?	nt
Cc1ccc(Nc2ccnc(N3CCC(NC(=O)C4CC4)CC3)n2)cc1	-3%	?	nt	?	45µM*	nt
COc1ccccc1-c1ccnc(-c2nnc(C)n2Cc2ccccc2)c1	-10%[87.6 µM]	-23%[87.6 µM]	?	?	71µM*	-1%[70.6 µM]
Cc1cc(=O)n(CC(=O)Nc2cccc(C#N)c2)c(N2CCc3ccccc3C2)n1	-28%	-16%	i	?	?	-5%
O=C(O)C1(c2ccccc2)CCN(S(=O)(=O)c2ccccc2)CC1	4%	15%	nt	79µM*	i	nt
O=C(NCc1cccnc1)c1nc(-c2ccc(F)cc2)c2ccccn12	1%	3%	i	?	?	-3%
COc1ccc(CNC(=O)c2cc3c(N4CCCC4)nc(C)cn3n2)c(OC)c1	7%	12%	i	-30%	-21%	-2%
c1ccc2c(CN3CCC[C@H]3c3nc(-c4ccc(OC5CCCCC5)nc4)no3)c[nH]c2c1	7%	45%	i	32µM*	35µM*	-29%
Cc1cccc(OCC(=O)N2CCC(n3cc(-c4nc(-c5ccccc5)no4)nn3)C2)c1 (stereo unspecified)	?	10%	?	13µM*	10µM*	-2%
COc1ccc(CN2CCC3(C2)C(=NC2CCCC2)NC(=O)N3c2cc(F)cc(F)c2)cc1 (stereo unspecified)	-16%	?	nt	?	?	nt
